Laboratory results as given in PubChem BioAssay AID1159580 (chemical genetic matrix, 2015).
Hit rate of the full screen: of about 5,500 compounds, about 2,000 (36%) were called active. About 18% were inconclusive and are not listed. Rule as the data show it: active = normalized growth mostly below about 0.91 (no sharp cut-off); inconclusive = no clear call, values can overlap the other calls; inactive = mostly above about 0.92. The list shows a part of the results.

Assay: chemical genetic growth profiling, strain panel (AID 1159580);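 also: tested at 20 µM; growth read once vehicle control cultures reached saturation at 30 °C; 1 = growth at the plate median or of vehicle wells; lower values mean less growth of the strain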
Conditions: S. cerevisiae deletion strains, growth OD

Measured: normalized growth

NC[C@@H]1O[C@H](C23CC4CC(CC(C4)C2)C3)Cc2c1ccc(O)c2O
active: locus YMR307W, strain GAS1, active compounds read low 0.414 | locus YPL055C, strain LGE1, active compounds read low 0.599
inactive: locus YAL040C, strain CLN3, active compounds read low 0.954 | locus YER002W, strain NOP16, active compounds read low 0.998 | locus YMR263W, strain SAP30, active compounds read low 1 | locus YNL128W, strain TEP1, active compounds read low 0.995 | locus YNL175C, strain NOP13, active compounds read low 1.03 | locus YNL197C, strain WHI3, active compounds read low 1.03 | locus YNL224C, strain SQS1, active compounds read low 1.09 | locus YOR083W, strain WHI5 (second series), active compounds read low 1.01
